Source: PubChem (National Center for Advancing Translational Sciences (NCATS))
An excerpt weighted towards active compounds, which were near 12% of everything screened.
BAZ2B block – BAZ2B (human) inhibition | Q9UIF8 | AlphaScreen BAZ2B-H3K14Ac peptide displacement | Potency, µM (series often up to 114 µM), inactives show at the top dose activity change, negative = inhibition, actives largely listed as inhibitors | hit rate 4.4% among 360,000; note: % is set by controls: 0 for no effect and ±100 for the full control effect; nearly all actives have a fitted effect of over 60% in size
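In this displacement format the biotinylated H3(5-23) peptide acetylated at Lys14 serves as ligand at 50 nM, with BAZ2B at 50 nM in PBS pH 7.4 containing 0.01% Tween-20. Donor and acceptor beads are 10 ug/mL final.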
JMJD2A Tudor – JMJD2A Tudor domain (human) inhibition | hit rate 4.4% among 390,000 | O75164 | AlphaScreen JMJD2A-Tudor / H3K4me3 peptide binding | AID 504339 | Potency, µM (series often up to 114 µM), inactives show top-dose activity change, negative = inhibition, hits mostly inhibitors; note: % is set by controls: 0 for no effect and ±100 for the full control effect; nearly all actives have a fitted effect of over 50% in size
Sfp PPTase inh – inhibitors of Bacillus subtilis Sfp phosphopantetheinyl transferase; Potency, µM, for the others: largest response in the series, negative = inhibition, usual class: inhibitors; AID 1490; hit rate 3.5% among 310,000; Biochemical Sfp PPTase activity, qHTS; Q9F4F7;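 note: the enzyme is Sfp with the accession as filed and its product quenches rhodamine fluorescence; 0% = enzyme reaction without inhibitor and -100% = no enzyme wells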
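With Hepes-Na pH 7.6 buffer containing 10 mM MgCl2, Sfp (15 nM) modified BHQ-2-YbbR (12.5 uM) using rhodamine-CoA (5 uM). Two reads 30 minutes apart at 525/598 nm yielded each well's rate.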
G9a inh – blocks human histone lysine methyltransferase G9a; hit rate 8.8% among 350,000; G9a H3K9 monomethylation, AlphaScreen, 2 h; Potency, µM (top dose mostly 102 µM), for the others: at the top dose activity, negative = inhibition, usual class: inhibitors; note: % is set by controls: 0 for no effect and ±100 for the full control effect; nearly all actives have a fitted effect of over 75% in size
Target sequence (Q96KQ7 913-1193 limits assumed): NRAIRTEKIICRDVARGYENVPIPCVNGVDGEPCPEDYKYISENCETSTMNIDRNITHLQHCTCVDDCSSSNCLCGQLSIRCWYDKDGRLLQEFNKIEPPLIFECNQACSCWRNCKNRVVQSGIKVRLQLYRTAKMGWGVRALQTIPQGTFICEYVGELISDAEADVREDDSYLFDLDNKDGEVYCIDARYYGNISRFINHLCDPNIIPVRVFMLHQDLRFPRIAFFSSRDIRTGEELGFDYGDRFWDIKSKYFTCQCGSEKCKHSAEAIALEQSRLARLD
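Compounds were preincubated with 20 nM G9a for 15 min, after which biotinylated H3K9 peptide (500 nM) and SAM (20 uM) started a 2 h room-temperature reaction. Monomethylated product was quantified by antibody-based AlphaScreen chemiluminescence.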
HP1b chromo inh – HP1-beta chromodomain-methylated histone interaction inhibition. P83916. Potency, µM (series often up to 114 µM), for inactives: at the highest dose activity change, negative = inhibition, actives largely listed as inhibitors. AlphaScreen HP1-beta / biotin-H3K9me3 peptide binding. hit rate 0.56% among 390,000. AID 540317; note: nearly all actives have a fitted effect of over 70% in size
Target sequence (P83916 whole entry, looked up): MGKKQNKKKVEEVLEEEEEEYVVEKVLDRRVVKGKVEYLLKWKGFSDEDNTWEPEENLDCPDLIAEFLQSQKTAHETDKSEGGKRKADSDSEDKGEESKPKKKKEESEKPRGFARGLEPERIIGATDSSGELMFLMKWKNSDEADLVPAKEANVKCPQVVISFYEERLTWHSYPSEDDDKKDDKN
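HP1-beta protein (50 nM final) preincubated 30 min at room temperature with biotinylated H3(1-18)K9me3 peptide (50 nM) in PBS pH 7.4, 0.01% Tween-20, then compound added for 30 min. AlphaScreen streptavidin donor/nickel chelate acceptor beads (10 ug/mL final), 30 min dark, luminescence read.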
Starred values were filed as active, the others as inactive; ? = inconclusive; nt = not tested or not shown; [ ] = another dose, or the depositor's remark. Calls come from the whole dose curve; as a rule, active = well fitted curve in the direction sought with a large enough effect; inconclusive = small, poorly fitted or top-dose-only effect, or another doubt; inactive = no such curve, though single readings can be large; an effect the other way counts as inactive or inconclusive. Potency is the fitted concentration of half-maximal effect.

SMILES	BAZ2B block	JMJD2A Tudor	Sfp PPTase inh	G9a inh	HP1b chromo inh
COc1ccccc1Cc1nnc(NC(=O)C2CCN(C(=O)c3ccco3)CC2)s1	-20.1%	-11.3%	44.7µM*	10µM*	?
C=CCSC1=C(C#N)C(c2ccccc2OC)CC(=O)N1 (stereo not given)	12.8%	-6.7%	56.2µM*	?	26.1%
COc1ccc(Cl)cc1-c1ccc(C(=O)O)o1	nt	nt	112µM*	?	nt
O=C(N[C@@H](Cc1ccccc1)C(=O)N[C@@H](Cc1ccccc1)C(=O)O)OCc1ccccc1	11.2%	-18.6%	nt	23.4%[2.33 µM]	70.5%
Cc1nc2ccccn2c1C(=O)NC1CCCc2ccccc21 (stereo not given)	-17.0%	-8.2%	10.3%	6.5%	32.1%
CCOc1ccc(Nc2nc(Cc3nnc(SCC(N)=O)o3)cs2)cc1	-5.7%	?	-11.0%	21.9%[59 µM]	5.9%
CC(C(=O)Nc1ccc(N2CCOCC2)cc1)N1C(=O)c2ccccc2C1=O (stereo not given)	11.1%	-9.2%	-7.9%	9.0%[12.7 µM]	35.3%
CN(C)c1ccc(-c2nc(N3CCNCC3)c3ccccc3n2)cc1	nt	nt	-16.2%	nt	nt
O=C(Nc1ccc(Cl)c(Cl)c1)N(Cc1c[nH]c2ccccc12)C1CCCCC1	nt	-30.3%	nt	3.7%[59 µM]	0.0%
COc1ccc(S(=O)(=O)N2CCC(C(=O)N[C@@H](C)C(=O)NC3CCCC3)CC2)cc1	3.2%	22.4µM*	1.8%	nt	2.8%
CO[C@H]1C([C@@]2(C)O[C@@H]2CC=C(C)C)[C@]2(CC[C@H]1OC(=O)/C=C/C=C/C=C/C=C/C(=O)O)CO2 (stereo not given in full)	nt	nt	39.8µM*	22.4µM*	nt
CS(=O)(=O)OCC(O)C(O)COS(C)(=O)=O (stereo not given)	nt	nt	1.7%	-20.2%[12.7 µM]	nt
CS(=O)(=O)c1ccccc1-c1nnc(NC(=O)CCS(=O)(=O)c2ccc(Cl)cc2)o1	?	?	nt	5.7%	44.9%
Cc1cc(-c2nnc(SCC(=O)Nc3nccs3)o2)no1	20µM*	39.8µM*	7.2%	36.3%[12.7 µM]	24.0%
CCn1c(=O)c(C(=O)NCCCO)c(O)c2ccccc21	nt	28.2µM*	12.3%	?	1.6%
C[C@@H](O)[C@@H]1NC(=O)c2cc([N+](=O)[O-])cc(I)c2NCC[C@@H](C(N)=O)NC(=O)CNC1=O	-4.5%	-21.1%	-6.3%	50.1µM*	25.0%
Cc1cc(Br)ccc1NC(=O)COc1cc(=O)n(C)c2ccccc12	-8.8%	-10.8%	nt	-45.1%[59 µM]	26.0%
COc1ccc(C2=Nn3c(nnc3-c3cc(OC)ccc3OC)SC2)cc1	nt	-22.8%	-0.4%	nt	nt
COCCC(=O)N1CCC(n2nccc2NC(=O)CCc2ccccc2)CC1	2.9%	7.0%	6.3%	nt	26.4%[57 µM]
CC(C)(C)NC(=O)C[C@H]1C[C@H](C(=O)N2CCOCC2)[C@@]2(CCC3CCCC3)c3[nH]c4cc(-c5ccco5)ccc4c3CCN2C1=O	nt	?	nt	nt	-22.9%
Cc1cccc(N=NC(=S)NNc2cccc(C)c2)c1	nt	25.1µM*	nt	nt	44.7µM*
CNS(=O)(=O)c1cccc(C(=O)OCC(=O)c2ccc(S(=O)(=O)N3CCCCC3)cc2)c1	-34.5%	-13.6%	nt	28.2µM*	41.5%
COc1ccc(N2CCN(S(=O)(=O)c3ccc(-n4cnnn4)c(C)c3)CC2)cc1	-12.1%	-16.6%	0.5%	7.08µM*	20.9%
COc1ccccc1CNC(=O)COC(=O)c1cc(-c2ccco2)nc2ccccc12	39.8µM*	20µM*	?	12.6µM*	?
Oc1ccc(/C=N/Nc2ccc3ccccc3c2)c(O)c1	?	?	50.1µM*	6.31µM*	?
SMILES	BAZ2B block	JMJD2A Tudor	Sfp PPTase inh	G9a inh	HP1b chromo inh
CCc1ccc(CNC(=O)C2CCN(S(=O)(=O)N3CC(C)CC(C)C3)CC2)cc1 (stereo not given)	50.1µM*	-9.6%	12.0%	1.9%	25.9%
CCN(CC)CCNC(=S)Nc1ccc2nc(N3CCN(CC)CC3)cc(C)c2c1	-10.8%	-19.9%	13.1%	44.7µM*	-6.6%
NS(=O)(=O)c1ccc(NN=C2CCN(Cc3ccccc3)CC2)c([N+](=O)[O-])c1	7.8%	-24.8%	-25.8%	44.7µM*	4.7%
CCCC(=O)Nc1ccc2c(c1)nc1n2CCN(CCOC)C1	-0.5%	-9.8%	-13.4%	25.1µM*	44.8%
COc1ccc(OC)c(CNC(=O)CCn2nc(C)c3c(C)n(-c4ccccc4)nc3c2=O)c1	3.9%	-16.4%	15.2%	-17.2%	34.7%
COc1cc(NC(=O)CN(c2ccc(C)cc2)S(=O)(=O)c2cccc3nonc23)cc(OC)c1	nt	?	nt	?	8.2%
COc1cc2c(ccc3cc(OC)c(OC)c(O)c32)cc1O	7.08µM*	10µM*	-6.6%	?	?
O=C(Cc1csc(NC(=O)Nc2ccc(Cl)cc2)n1)NCc1ccccn1	-7.6%	-20.7%	nt	44.7µM*	18.9%
CCOCCCNC(=O)CNC(=S)N(Cc1ccc(C)cc1)Cc1ccco1	-38.4%	-23.2%	39.8µM*	10µM*	-13.3%
Cc1cc(N)c2cc(NC(=O)Nc3ccc4nc(C)cc(N)c4c3)ccc2n1	nt	nt	7.94µM*	nt	nt
O=C(N=C1N=C2C=CC(Br)=CN2Cc2ccccc21)c1ccc([N+](=O)[O-])cc1[N+](=O)[O-]	-23.4%	?	0.0%	50.1µM*	-8.6%[57 µM]
O=C(OCCN1CCOCC1)c1ccc(OCCN2CCOCC2)cc1	-36.6%	?	0.8%	50.1µM*	16.1%
COc1ccc(CNC(=O)C(C)N2Cc3ccccc3C2=O)cc1 (stereo not given)	3.5%	-5.8%	nt	2.1%[59 µM]	34.1%
CC(=O)Oc1ccc(C(=O)Cc2ccccn2)c(O)c1	?	-32.4%	?	?	38.0%
CN(C)CCN(C(=O)c1ccc(N2C(=O)CCC2=O)cc1)c1nc2cc3c(cc2s1)OCO3	nt	-15.5%	1.2%	39.8µM*	17.7%
O=C(/C=C/c1ccco1)Oc1cccc2cccnc12	44.7µM*	?	-21.8%	nt	7.3%
COc1ccc(C2/C=C\CN(S(=O)(=O)c3ccc(C)cc3)C(C)C(=O)N2Cc2ccc(F)cc2)cc1 (stereo not given)	nt	-20.0%	1.2%	nt	25.4%
O=C(CS(=O)(=O)c1cccc2nsnc12)NCc1ccccc1	9.2%	-6.1%	nt	5.1%[59 µM]	27.1%[57 µM]
Cc1ccc(N2CC(NC(=O)c3ccc4c(c3)OCO4)CC2=O)cc1 (stereo not given)	-0.3%	-14.0%	nt	10.0%[59 µM]	-5.3%
